Source: PubChem BioAssay AID624298 (National Center for Advancing Translational Sciences (NCATS), 2012)
Records with an inconclusive call do not appear. Active and inactive are the calls of the source. Calls come from the whole dose curve; as a rule, active = well fitted activation curve with a large enough effect; inconclusive = small, poorly fitted or top-dose-only effect; inactive = no such curve, though single readings can be large or run the other way.

experiment: Activators of T cell receptors: Hit Validation; settings: primary human leukocytes, cytokine release by HTRF, 48 h, TCR-stimulated with anti-CD3 beads; series mostly up to 46.1 µM
Method in brief: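 Readout is IL-2 secretion by HTRF, measured after 48 hr in which primary human leukocytes received compound together with a-CD3 beads as the only TCR stimulus.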
Potency is the fitted concentration of half-maximal effect.

Potency, active:
CC(=O)NS(=O)(=O)c1ccc(NC(=S)NC(=O)COc2ccccc2C)cc1 14.1 µM
CC[n+]1ccc(/C=C/c2ccc(N(C)C)cc2)c2ccccc21 4.45 µM
CCC(=C/c1sc2ccc3ccccc3c2[n+]1C)/C=C1\Sc2ccc3ccccc3c2N1C 9.96 µM

Potency, inactive:
COc1ccccc1CC(=O)NNC(=O)CN(C)S(=O)(=O)c1ccc(Cl)cc1
CC(=O)NC(CC(=O)O)C(=O)O (stereo unspecified)
CC(C)CSc1nc2c(c(=O)[nH]c(=O)n2C)n1CC(O)COc1cccc2ccccc12 (stereo unspecified)
CC(C)N1C(=O)C(=O)N(CC(=O)N2CCc3ccccc32)C1=O
Cc1ccc(NC(=O)C2CC(=O)N(Cc3ccco3)C2)cc1 (stereo unspecified)
C=CCNC(=S)Nc1ccc2nsnc2c1
O=C(CCCN1CCC(C(=O)c2ccc(F)cc2)CC1)c1ccc(F)cc1
CCOc1ccc(/C=N/NC(=O)c2ccc(O)cc2)cc1CN1CC2CC(C1)c1cccc(=O)n1C2 (stereo unspecified)
COc1ccccc1N1CCN(CCCC(=O)c2ccc(F)cc2)CC1
CCOc1ccc(C(=O)N(CN2CCCC2=O)c2cccc(Cl)c2)cc1
COc1ccc(CN(C)C(C)C(=O)N(C)CC(=O)Nc2ccc(C)cc2)cc1F (stereo unspecified)
O=C1N=C(O)CN1/N=C/c1ccc(-c2ccc([N+](=O)[O-])cc2)o1
CCCc1nc2ccccc2c(=O)n1CCc1ccccc1
CCOc1cc(/C=N/O)cc(Br)c1OCC(=O)NCc1ccccc1
COc1cc(N=c2ssnc2Cl)c(OC)cc1Cl
O=C(Nc1nnc(-c2ccccc2)s1)c1cccc(S(=O)(=O)N2CCOCC2)c1
CN(C)CCCN1c2ccccc2Sc2ccc(Cl)cc21
COc1ccc(C(=O)COC(=O)c2sc(C)nc2C)cc1OC
Cn1nc(C(F)(F)F)cc1-c1ccc(S(N)(=O)=O)s1
COc1ccc(NC(=O)COC(=O)CN2C(=O)C3CCCCC3C2=O)cc1OC (stereo unspecified)
CCOc1ccc(-c2nnc(-c3snc(-c4ccc(F)cc4)c3N=CN(C)C)o2)cc1
O=C(CCCN=C1NS(=O)(=O)c2ccccc21)Nc1ccc(Cl)cc1
Nn1c(SCc2ccccc2F)nnc1-c1ccccn1
Cc1ccc(C(CC(=O)O)Nc2nc(N3CCOCC3)nc(N3CCOCC3)n2)cc1 (stereo unspecified)
OC1CCCC1
NC(=O)c1ccccc1
O=C1C=C(NCCc2ccccc2)C2(CCCCC2)O1
CCOC(=O)c1c(NC(=O)c2ccc(N3C(=O)C4C5C=CC(C5)C4C3=O)cc2)sc2c1CCCC2 (stereo unspecified)
